RXFP1 antag: blocks the human relaxin receptor RXFP1; Q9HBX9; AID 1259400; HEK293-RXFP1, relaxin-stimulated cAMP HTRF, 30 min; stronger effect = lower value; 0.59% of 350,000 active; activity change, negative = inhibition, % at 57.5 µM;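 active means activity change of -60% or lower, but not beyond a set lower limit; inconclusive means change between -60% and -40%, or beyond the set limit; inactive means change above -40%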
TRPV1 PAM: human TRPV1 potentiation | Q8NER1 | TRPV1-expressing cells, Fluo-8 calcium influx, capsaicin EC20 potentiation | potentiation, % at 8.33 µM | 0.02% of 320,000 active; in the data active means potentiation above about 80%; inconclusive means between about 30% and that limit
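Cells expressing TRPV1 were dye-loaded with Fluo-8 and read kinetically: 10 s baseline, 3 min after compound (agonist portion), then 2 min after EC20 capsaicin (allosteric enhancer portion). Calcium-bound dye fluorescence at 480/520 nm.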
TRPV1 ag: human TRPV1 agonism; 0.19% of 320,000 active; activation, % at 8.33 µM; TRPV1-expressing cells, Fluo-8 calcium influx, agonist mode; Q8NER1; in the data active means activation above about 80%; inconclusive means between about 30% and that limit
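TRPV1-expressing cells were cultured overnight at 35.5C and loaded with Fluo-8 calcium dye for 40 to 90 min at room temperature. After a 10 s baseline, compound was added and calcium influx was read kinetically for 3 min (ex 480/em 520 nm).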
gsp antagonist: antagonizes gsp, the McCune-Albright syndrome mutation; gsp-mutant cells, cAMP HTRF, 30 min; Potency, µM (titrated, usually from 76.9 µM), usual class: inhibitors; 0.4% of 340,000 active; calls by dose curve; cell line not stated here;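 further: intracellular cAMP measured with PDE inhibitor Ro 20-1724 present during compound exposure; nearly all actives have a fitted effect of over 65% in size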
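G418-selected cells were plated in DMEM/10% FBS for 16-24 h at 37C, then treated with compounds plus the PDE inhibitor […] (300 uM solution added) for 30 min at 37C. Intracellular cAMP was measured by HTRF after 30 min lysis at room temperature.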
RXFP1 ag: RXFP1 (human) receptor agonism | Q9HBX9 | HEK293T-RXFP1 cAMP TR-FRET, 30 min; response scale: percent of porcine relaxin response, buffer zero | Potency, µM (series often up to 57.5 µM), most hits filed as activators | 0.3% of 370,000 active | AID 2676; active means well fitted activation curve with a large enough effect; inconclusive means small, poorly fitted or top-dose-only effect; further: nearly all actives have a fitted effect of over 60% in size
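HEK293 cells stably expressing RXFP1, treated 30 min at 37C with compounds plus PDE4 inhibitor Ro 20174; cAMP measured by HTRF TR-FRET. Normalized to buffer and 29 nM porcine relaxin; EC50 by Hill fit.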
gsp agonist: agonists of gsp mutant (McCune-Albright syndrome); 0.13% of 340,000 active; Potency, µM (highest dose often 76.9 µM), usual class: activators; AID 624287; gsp mutant cells, cAMP HTRF, 30 min; active means well fitted activation curve with a large enough effect; inconclusive means small, poorly fitted or top-dose-only effect, or another doubt; inactive means no such curve, though single readings can be large or run the other way; cell line not stated here;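 further: phosphodiesterase inhibitor Ro 20-1724 added with compounds to block cAMP breakdown; nearly all actives have a fitted effect of over 60% in size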
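Cells stably selected in G418 were plated at 2000/well, grown 16-24 hr, then given compounds in DMSO with the PDE inhibitor […] (300 uM solution added) for 30 min at 37C; cAMP was read by HTRF.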
Hits are given with their value; . = inactive; ? = inconclusive; / = no result given; [ ] = another dose, or the depositor's remark. The list is not random: actives were taken first. Their share in the collection is about 1.1%.

SMILES	RXFP1 antag	TRPV1 PAM	TRPV1 ag	gsp antagonist	RXFP1 ag	gsp agonist
CSc1ccc(C(=O)N2CCc3ccc(NC(=O)c4ccccn4)cc3C2)cc1	-69	.	?	32µM	.	.
Cc1cc(C)cc(N2C(=O)C=CC2=O)c1	-85	/	/	?	/	.
COC(=O)c1cccc(NC(=O)c2ccc3c(c2)C(=O)N(C(C)(C)C)C3=O)c1	?	.	107.3	.	.	.
CCN(Cc1ccc(C#CCCO)cc1)CC1CCCN(CCc2cccc(F)c2)C1 (stereo not given)	/	.	.	.	.	?
O=C(NNc1ccc([N+](=O)[O-])cc1)c1ccco1	.	.	.	.	.	.
Cc1nc(SCC(=O)N2CCN(C(=O)c3ccco3)CC2)c2c(C)c(C)sc2n1	.	?	.	.	.	?
COc1cccc(N(C)C(=S)Oc2ccc3c(c2)CCCC3)n1	-65.4	/	/	/	/	/
Cc1ccc(S(=O)(=O)NCCC(=O)NC(C)c2ccccc2)cc1 (stereo not given)	.	.	.	.	.	?
CCn1c(=O)c(CCC(=O)N2CCN(c3ccccn3)CC2)c(C)c2c(C)nn(-c3cccc(C)c3)c21	-103	.	.	.	.	.
O=C(O)c1ccccc1NS(=O)(=O)c1cccc(C(F)(F)F)c1	.	.	.	.	.	.
Nc1ccc2nc3c(=O)n(CCc4ccccc4)c(=O)[nH]c3nc2c1	.	.	107	.	.	.[15.4 µM]
O=C(CCOCCOCCOCCOCCC(=O)Nc1c(I)cc(I)c(C(=O)O)c1I)Nc1c(I)cc(I)c(C(=O)O)c1I	.	/	/	/	/	/
CCOc1ccc(CC(=O)NCc2ccc3c(c2)CCN3C(=O)c2ccccc2)cc1OCC	.	/	/	/	.	/
CCOC(=O)C1CCCN(C(=O)c2ccc3c(c2)N(Cc2ccccc2)C(=O)c2ccccc2S3(=O)=O)C1 (stereo not given)	.	/	/	/	.	/
CCOc1ccc(OCCC(=O)OCC(=O)NC2CCCCC2)cc1	.	.	.	.	.	.
Cc1ccc2[nH]c(=S)cc(C)c2c1	.	.	.	.	.	.
CCn1c2c(c(=N)c3c1CCC3)CCCC2	.	.	.	.	.	.[15.4 µM]
C=CCN=c1scc(-c2ccco2)n1/N=C/c1ccc(O)c(O)c1O	?	.	.	.	.	.[15.4 µM]
O=C(NCCCCCCNC(=O)c1ccccc1O)c1ccccc1O	.	.	.	45µM	.	.[15.4 µM]
COc1ccc(N(C)S(=O)(=O)c2ccc3c(c2)CCN3C(=O)C2CC2)c(OC)c1	.	.	.	28µM	.	.
COc1ccc(N(CC(=O)NCCc2ccc(C)cc2)S(=O)(=O)c2c(C)nn(C)c2C)cc1	/	/	/	/	.	/
CCOC(=O)CNC(=O)CSc1nc(-c2ccccc2)ns1	.	.	.	.	.	.[15.4 µM]
Cc1ccc(C(=O)Cn2nnc(-c3cccs3)n2)cc1	.	.	.	50.1µM	.	?
COc1ccccc1NC(=O)N1CCN(c2ccnc3cc(Cl)ccc23)CC1	.	.	.	35µM	.	.[15.4 µM]
COc1ccc(-n2c(=S)[nH]c3cc(C(=O)NCc4ccc(F)cc4)ccc3c2=O)c(OC)c1	.	.	.	25µM	.	.[15.4 µM]
SMILES	RXFP1 antag	TRPV1 PAM	TRPV1 ag	gsp antagonist	RXFP1 ag	gsp agonist
CN(C)S(=O)(=O)c1cccc(NC(=S)Nc2cccc3cnccc23)c1	-71	.	.	.	.	.
Cc1sc2ncnc(N3CCC(C(=O)NCC(=O)Nc4ccc(F)c(F)c4)CC3)c2c1C	.	.	.	40µM	.	.
Fc1ccccc1-c1ccc(/C=N/Nc2nc3ccccc3[nH]2)o1	?	.	?	40µM	.	.
COC(=O)c1c(NC(NC(=O)C(C)(C)C)C(Cl)(Cl)Cl)sc2c1CCC2 (stereo not given)	-81	.	.	?	.	?
O=C(O)c1cccc(CN2C(=O)S/C(=C/c3cccc([N+](=O)[O-])c3)C2=O)c1	.	.	.	20µM	.	?
COc1ccc(N2CCN(c3ncnc4c3[nH]c3ccccc34)CC2)cc1	?	.	.	16µM	.	.
Cc1sc(NC(=S)NC(=O)c2ccco2)c(C(N)=O)c1C	.	.	.	.	.	.[15.4 µM]
CCC(=O)Nc1ccc(NC(=O)c2ccc3c(c2)OCO3)cc1	.	.	.	.	.	.
Cc1cccc(OC(=O)c2cc(-c3ccc(Cl)cc3)on2)c1C	/	/	/	/	.	/
